Data as given in PubChem BioAssay AID1159580 (chemical genetic matrix, 2015).
Several values for one entry are separate records, joined by “and”; a condition that tells them apart may be missing. Equal values may be shown once. The whole screen tested about 5,500 compounds, of which about 2,000 (36%) were called active. Roughly 18% stayed inconclusive and do not appear here. Rule as the data show it: active = normalized growth mostly below about 0.91 (no sharp cut-off); inconclusive = no clear call, values can overlap the other calls; inactive = mostly above about 0.92. This is one part of the list.

Assay: chemical genetic growth profiling, strain panel (AID 1159580);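 also: tested at 20 µM; growth read once vehicle control cultures reached saturation at 30 °C; 1 = growth at the plate median or of vehicle wells; lower values mean less growth of the strain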
Settings: growth OD
[1] = S. cerevisiae deletion strains, locus YPL241C, strain CIN2, active compounds read low

Measured: normalized growth

Oc1c(Cl)c(Cl)c(Cl)c(Cl)c1Cl
inactive: S. cerevisiae deletion strains, locus YIL073C, strain SPO22, active compounds read low 0.801 | S. cerevisiae deletion strains, locus YNL128W, strain TEP1, active compounds read low 0.878 | S. cerevisiae deletion strains, locus YOL006C, strain TOP1, active compounds read low 0.739 | S. cerevisiae deletion strains, locus YOL012C, strain htz1 0.527
active: S. cerevisiae deletion strains, locus YAL013W, strain DEP1, active compounds read low 0.885 | S. cerevisiae deletion strains, locus YBR021W, strain FUR4, active compounds read low 0.636 | S. cerevisiae deletion strains, locus YBR229C, strain ROT2, active compounds read low 0.845 | S. cerevisiae deletion strains, locus YCL029C, strain bik1, active compounds read low 0.672 | S. cerevisiae deletion strains, locus YDL035C, strain GPR1, active compounds read low 0.834 | S. cerevisiae deletion strains, locus YDL074C, strain BRE1, active compounds read low 0.704 | S. cerevisiae deletion strains, locus YDL101C, strain DUN1, active compounds read low 0.885 | S. cerevisiae deletion strains, locus YDL134C, strain PPH21, active compounds read low 0.816 | S. cerevisiae deletion strains, locus YDL185W, strain tfp1, active compounds read low 0.176 | S. cerevisiae deletion strains, locus YDL192W, strain arf1, active compounds read low 0.811 | S. cerevisiae deletion strains, locus YDR101C, strain arx1, active compounds read low 0.758 | S. cerevisiae deletion strains, locus YDR150W, strain NUM1, active compounds read low 0.786 | S. cerevisiae deletion strains, locus YDR162C, strain NBP2, active compounds read low 0.607 | S. cerevisiae deletion strains, locus YDR318W, strain mcm21, active compounds read low 0.686 | S. cerevisiae deletion strains, locus YDR388W, active compounds read low 0.763 | S. cerevisiae deletion strains, locus YDR502C, strain sam2, active compounds read low 0.73 | S. cerevisiae deletion strains, locus YEL061C, strain CIN8, active compounds read low 0.819 | S. cerevisiae deletion strains, locus YER110C, active compounds read low 0.383 | S. cerevisiae deletion strains, locus YER155C, strain BEM2, active compounds read low 0.669 | S. cerevisiae deletion strains, locus YER167W, strain BCK2, active compounds read low 0.659 | S. cerevisiae deletion strains, locus YGL078C, strain dbp3, active compounds read low 0.759 | S. cerevisiae deletion strains, locus YGL086W, strain mad1, active compounds read low 0.772 | S. cerevisiae deletion strains, locus YGL248W, strain PDE1, active compounds read low 0.818 | S. cerevisiae deletion strains, locus YGR078C, strain PAC10, active compounds read low 0.745 | S. cerevisiae deletion strains, locus YGR135W, strain pre9, active compounds read low 0.732 | S. cerevisiae deletion strains, locus YGR229C, strain SMI1, active compounds read low 0.594 | S. cerevisiae deletion strains, locus YGR252W, strain gcn5, active compounds read low 0.637 | S. cerevisiae deletion strains, locus YHR030C, strain SLT2, active compounds read low 0.792 and 0.128 | S. cerevisiae deletion strains, locus YHR079C, strain IRE1 (second series), active compounds read low 0.659 | S. cerevisiae deletion strains, locus YHR079C, strain IRE1, active compounds read low 0.111 | S. cerevisiae deletion strains, locus YHR094C, strain hxt1, active compounds read low 0.75 | S. cerevisiae deletion strains, locus YHR129C, strain ARP1, active compounds read low 0.775 | S. cerevisiae deletion strains, locus YHR200W, strain rpn10, active compounds read low 0.755 | S. cerevisiae deletion strains, locus YIL066C, strain RNR3, active compounds read low 0.71 | S. cerevisiae deletion strains, locus YIL125W, strain kgd1, active compounds read low 0.463 | S. cerevisiae deletion strains, locus YIR030C, strain dcg1, active compounds read low 0.688 | S. cerevisiae deletion strains, locus YJL095W, strain BCK1, active compounds read low 0.635 and 0.181 | S. cerevisiae deletion strains, locus YJL134W, strain LCB3, active compounds read low 0.835 | S. cerevisiae deletion strains, locus YJL168C, strain set2, active compounds read low 0.757 | S. cerevisiae deletion strains, locus YJL187C, strain SWE1 (second series), active compounds read low 0.818 | S. cerevisiae deletion strains, locus YJR043C, strain POL32, active compounds read low 0.716 | S. cerevisiae deletion strains, locus YJR066W, strain TOR1, active compounds read low 0.00405 | S. cerevisiae deletion strains, locus YJR075W, strain HOC1, active compounds read low 0.71 | S. cerevisiae deletion strains, locus YKL009W, strain mrt4, active compounds read low 0.569 | S. cerevisiae deletion strains, locus YKL068W, active compounds read low 0.759 | S. cerevisiae deletion strains, locus YKL085W, strain MDH1 (second series), active compounds read low 0.647 | S. cerevisiae deletion strains, locus YKL085W, strain MDH1, active compounds read low 0.647 | S. cerevisiae deletion strains, locus YKL190W, strain CNB1, active compounds read low 0.811 | S. cerevisiae deletion strains, locus YKR001C, strain vps1, active compounds read low 0.3 | S. cerevisiae deletion strains, locus YLR039C, strain RIC1, active compounds read low 0.332 | S. cerevisiae deletion strains, locus YLR058C, strain SHM2, active compounds read low 0.801 | S. cerevisiae deletion strains, locus YLR102C, strain apc9, active compounds read low 0.739 | S. cerevisiae deletion strains, locus YLR113W, strain HOG1, active compounds read low 0.16 | S. cerevisiae deletion strains, locus YLR262C, strain YPT6, active compounds read low 0.365 | S. cerevisiae deletion strains, locus YLR268W, strain sec22, active compounds read low 0.718 | S. cerevisiae deletion strains, locus YLR330W, strain CHS5, active compounds read low 0.778 | S. cerevisiae deletion strains, locus YLR342W, strain FKS1 (second series), active compounds read low 0.743 | S. cerevisiae deletion strains, locus YLR371W, strain rom2, active compounds read low 0.79 | S. cerevisiae deletion strains, locus YLR418C, strain cdc73, active compounds read low 0.41 | S. cerevisiae deletion strains, locus YML016C, strain PPZ1, active compounds read low 0.831 | S. cerevisiae deletion strains, locus YML032C, strain rad52, active compounds read low 0.709 | S. cerevisiae deletion strains, locus YML124C, strain tub3, active compounds read low 0.739 | S. cerevisiae deletion strains, locus YMR078C, strain ctf18, active compounds read low 0.554 | S. cerevisiae deletion strains, locus YMR223W, strain ubp8, active compounds read low 0.73 | S. cerevisiae deletion strains, locus YMR263W, strain SAP30, active compounds read low 0.773 | S. cerevisiae deletion strains, locus YMR307W, strain GAS1, active compounds read low 0.391 | S. cerevisiae deletion strains, locus YNL067W, strain RPL9B, active compounds read low 0.791 | S. cerevisiae deletion strains, locus YNL153C, strain GIM3, active compounds read low 0.85 | S. cerevisiae deletion strains, locus YNL183C, strain NPR1, active compounds read low -0.00166 | S. cerevisiae deletion strains, locus YNL233W, strain BNI4, active compounds read low 0.782 | S. cerevisiae deletion strains, locus YNL250W, strain rad50, active compounds read low 0.585 | S. cerevisiae deletion strains, locus YNL271C, strain bni1, active compounds read low 0.7 | S. cerevisiae deletion strains, locus YNL298W, strain CLA4, active compounds read low 0.679 | S. cerevisiae deletion strains, locus YNL307C, strain MCK1, active compounds read low 0.226 | S. cerevisiae deletion strains, locus YNL322C, strain KRE1, active compounds read low 0.826 | S. cerevisiae deletion strains, locus YNR052C, strain pop2, active compounds read low 0.802 | S. cerevisiae deletion strains, locus YOL147C, strain pex11, active compounds read low 0.603 | S. cerevisiae deletion strains, locus YOR061W, strain CKA2, active compounds read low 0.826 | S. cerevisiae deletion strains, locus YOR069W, strain VPS5, active compounds read low 0.849 | S. cerevisiae deletion strains, locus YOR136W, strain idh2, active compounds read low 0.828 | S. cerevisiae deletion strains, locus YOR144C, strain elg1, active compounds read low 0.756 | S. cerevisiae deletion strains, locus YOR184W, strain ser1, active compounds read low 0.584 | S. cerevisiae deletion strains, locus YOR231W, strain MKK1, active compounds read low 0.106 | S. cerevisiae deletion strains, locus YOR316C, strain cot1, active compounds read low 0.688 | S. cerevisiae deletion strains, locus YPL055C, strain LGE1, active compounds read low 0.732 | [1] 0.819 | S. cerevisiae deletion strains, locus YPL256C, strain CLN2, active compounds read low 0.113 | S. cerevisiae deletion strains, locus YPR119W, strain clb2, active compounds read low 0.691 | S. cerevisiae deletion strains, locus YPR141C, strain kar3, active compounds read low 0.724 | S. cerevisiae deletion strains, locus YPR163C, strain tif3, active compounds read low 0.562 | S. cerevisiae deletion strains, locus YPR167C, strain met16, active compounds read low 0.731 | S. cerevisiae deletion strains, strain wtn01, active compounds read low 0.732 | S. cerevisiae strains, strain wild type, active compounds read low 0.809

NC(=O)COc1c(F)cc(SCCNS(=O)(=O)c2ccccc2)cc1F
inactive: S. cerevisiae deletion strains, locus YAL040C, strain CLN3, active compounds read low 1.03 | S. cerevisiae deletion strains, locus YCL061C, strain MRC1 (second series), active compounds read low 1 | S. cerevisiae deletion strains, locus YDR363W, strain ESC2, active compounds read low 0.968 | S. cerevisiae deletion strains, locus YER002W, strain NOP16, active compounds read low 0.97 | S. cerevisiae deletion strains, locus YNL175C, strain NOP13, active compounds read low 0.977 | S. cerevisiae deletion strains, locus YNL197C, strain WHI3, active compounds read low 0.975 | S. cerevisiae deletion strains, locus YNL224C, strain SQS1, active compounds read low 0.983 | S. cerevisiae deletion strains, locus YOR083W, strain WHI5 (second series), active compounds read low 0.998 | [1] 0.996
